BAZ2B block: inhibitors of human BAZ2B bromodomain | AlphaScreen BAZ2B-H3K14Ac peptide displacement | Potency, µM (top dose mostly 114 µM), for inactives: at the top dose activity change, negative = inhibition, usual class: inhibitors | actives 4.4% (n = 360,000) | Q9UIF8; note: % is set by controls: 0 for no effect and ±100 for the full control effect; nearly all actives have a fitted effect of over 60% in size
Target sequence (Q9UIF8 whole entry, looked up): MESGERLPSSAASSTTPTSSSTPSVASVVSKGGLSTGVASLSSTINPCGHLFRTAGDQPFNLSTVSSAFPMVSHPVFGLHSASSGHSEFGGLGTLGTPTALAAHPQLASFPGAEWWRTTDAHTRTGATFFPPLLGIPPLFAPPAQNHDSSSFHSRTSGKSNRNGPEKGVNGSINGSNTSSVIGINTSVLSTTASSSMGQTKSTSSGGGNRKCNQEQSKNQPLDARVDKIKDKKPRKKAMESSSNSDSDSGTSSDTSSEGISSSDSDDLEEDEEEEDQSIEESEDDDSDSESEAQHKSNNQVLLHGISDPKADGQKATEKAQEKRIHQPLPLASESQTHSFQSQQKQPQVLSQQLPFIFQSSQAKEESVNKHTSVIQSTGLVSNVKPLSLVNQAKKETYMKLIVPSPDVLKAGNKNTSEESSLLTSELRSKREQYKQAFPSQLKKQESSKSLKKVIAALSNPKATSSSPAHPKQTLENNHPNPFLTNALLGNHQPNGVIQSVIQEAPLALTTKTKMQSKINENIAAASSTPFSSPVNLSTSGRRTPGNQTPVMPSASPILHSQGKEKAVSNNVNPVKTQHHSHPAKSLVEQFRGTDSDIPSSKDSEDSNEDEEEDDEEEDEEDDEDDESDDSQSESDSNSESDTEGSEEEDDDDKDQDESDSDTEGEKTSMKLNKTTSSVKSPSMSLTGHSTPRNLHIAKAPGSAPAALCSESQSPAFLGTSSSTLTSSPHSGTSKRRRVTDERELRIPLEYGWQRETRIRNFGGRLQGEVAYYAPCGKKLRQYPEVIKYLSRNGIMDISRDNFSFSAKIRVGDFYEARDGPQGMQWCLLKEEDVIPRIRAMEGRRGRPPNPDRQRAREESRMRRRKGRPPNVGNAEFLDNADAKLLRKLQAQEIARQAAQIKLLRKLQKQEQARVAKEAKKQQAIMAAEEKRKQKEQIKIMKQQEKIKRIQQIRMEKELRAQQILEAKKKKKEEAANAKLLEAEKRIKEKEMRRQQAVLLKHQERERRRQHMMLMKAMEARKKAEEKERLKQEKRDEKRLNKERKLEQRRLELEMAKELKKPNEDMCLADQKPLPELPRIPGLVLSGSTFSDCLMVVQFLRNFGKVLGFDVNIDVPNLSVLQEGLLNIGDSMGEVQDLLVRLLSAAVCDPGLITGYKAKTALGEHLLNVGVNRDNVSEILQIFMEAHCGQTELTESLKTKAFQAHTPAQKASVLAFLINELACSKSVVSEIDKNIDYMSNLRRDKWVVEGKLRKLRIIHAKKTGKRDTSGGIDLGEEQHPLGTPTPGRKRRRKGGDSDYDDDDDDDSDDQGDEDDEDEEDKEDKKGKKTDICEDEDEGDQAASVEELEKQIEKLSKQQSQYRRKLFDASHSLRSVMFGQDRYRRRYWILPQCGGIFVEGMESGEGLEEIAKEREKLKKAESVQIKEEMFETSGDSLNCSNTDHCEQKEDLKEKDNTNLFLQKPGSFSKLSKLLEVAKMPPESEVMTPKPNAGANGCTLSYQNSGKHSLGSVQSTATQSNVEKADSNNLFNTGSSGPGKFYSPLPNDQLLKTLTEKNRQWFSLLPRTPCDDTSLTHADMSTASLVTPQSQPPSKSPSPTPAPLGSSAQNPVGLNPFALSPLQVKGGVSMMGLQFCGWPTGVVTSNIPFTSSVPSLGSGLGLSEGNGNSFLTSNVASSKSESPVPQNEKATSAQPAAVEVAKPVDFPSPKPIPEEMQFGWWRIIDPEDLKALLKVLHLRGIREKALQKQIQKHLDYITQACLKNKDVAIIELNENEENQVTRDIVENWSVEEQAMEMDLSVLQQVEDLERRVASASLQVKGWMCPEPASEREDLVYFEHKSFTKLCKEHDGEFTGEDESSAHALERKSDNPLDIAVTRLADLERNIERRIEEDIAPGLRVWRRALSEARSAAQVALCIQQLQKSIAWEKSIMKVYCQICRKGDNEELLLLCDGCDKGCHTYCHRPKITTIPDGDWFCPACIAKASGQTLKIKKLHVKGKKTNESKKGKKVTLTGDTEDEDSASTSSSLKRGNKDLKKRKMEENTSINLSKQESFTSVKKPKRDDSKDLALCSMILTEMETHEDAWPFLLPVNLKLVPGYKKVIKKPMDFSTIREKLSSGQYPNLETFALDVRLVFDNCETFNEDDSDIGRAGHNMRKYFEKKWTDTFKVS
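Protein-peptide AlphaScreen: BAZ2B 50 nM, b-H3K14Ac 50 nM, 1x PBS pH 7.4 + 0.01% Tween-20. Preincubation 30 min RT; cpd 30 min RT (top 110 uM); beads 20 min RT, light-protected.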
PLK1 PBD block: blocks phosphopeptide binding to human PLK1 polo-box domain | P53350 | Plk1 PBD binding of FITC phosphopeptide, fluorescence polarization | Potency, µM, for inactives: max response, negative = inhibition, most hits filed as inhibitors | actives 2.8% (n = 360,000) | AID 720504; note: series mostly up to about 57 µM; % is set by controls: 0 for no effect and ±100 for the full control effect; nearly all actives have a fitted effect of over 65% in size
HP1b chromo inh: inhibitors of HP1-beta chromodomain binding to methylated histone tails; Potency, µM (top dose mostly 114 µM), for inactives: at the highest dose activity change, negative = inhibition, hits mostly inhibitors; P83916; AID 540317; AlphaScreen HP1-beta / biotin-H3K9me3 peptide binding; actives 0.56% (n = 390,000); note: nearly all actives have a fitted effect of over 70% in size
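AlphaScreen: HP1-beta (50 nM) preformed 30 min with biotin-H3(1-18)K9me3 peptide (50 nM) in PBS pH 7.4, 0.01% Tween-20. Compound added for 30 min at RT, then streptavidin donor/nickel chelate acceptor beads (10 ug/mL) for 30 min.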
G9a inh: blocks human histone lysine methyltransferase G9a. Q96KQ7. actives 8.8% (n = 350,000). Potency, µM (top dose mostly 102 µM), for the others: at the highest dose activity, negative = inhibition, most hits filed as inhibitors. AID 504332. G9a H3K9 monomethylation, AlphaScreen, 2 h; note: % is set by controls: 0 for no effect and ±100 for the full control effect; nearly all actives have a fitted effect of over 75% in size
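G9a (20 nM) preincubated 15 min RT with compounds, then 500 nM biotinylated H3K9 peptide and 20 uM SAM added; 2 h RT reaction. Monomethyl-H3K9 product detected by AlphaScreen with anti-H3K9me1 antibody, streptavidin donor and anti-rabbit IgG acceptor beads.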
JMJD2A Tudor: JMJD2A Tudor domain (human) inhibition; O75164; AlphaScreen JMJD2A-Tudor / H3K4me3 peptide binding; Potency, µM (titrated, usually from 114 µM), for the others: at the top dose activity change, negative = inhibition, usual class: inhibitors; actives 4.4% (n = 390,000); AID 504339; note: % is set by controls: 0 for no effect and ±100 for the full control effect; nearly all actives have a fitted effect of over 50% in size
VDR inh: vitamin D3 receptor (human) inhibition; VDR-SRC2-3 peptide fluorescence polarization, 2 h; P11473; Potency, µM, without a hit: max response, negative = inhibition, most hits filed as inhibitors; actives 0.93% (n = 400,000); note: % is set by controls: 0 for no effect and ±100 for the full control effect
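Fluorescence polarization assay measuring small-molecule disruption of VDR binding to the coregulator peptide SRC2-3. Compounds were pin-transferred (23 nl) into the reagent mix and incubated 2 h at room temperature before reading.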
* hit, by the source's call; ? = inconclusive; nt = no result shown; ! = not confirmed by another sample; [ ] = remark or other dose. An excerpt weighted towards active compounds, which were near 11% of everything screened. Calls come from the whole dose curve; as a rule, active = well fitted curve in the direction sought with a large enough effect; inconclusive = small, poorly fitted or top-dose-only effect, or another doubt; inactive = no such curve, though single readings can be large; an effect the other way counts as inactive or inconclusive. Potency is the fitted concentration of half-maximal effect.

SMILES	BAZ2B block	PLK1 PBD block	HP1b chromo inh	G9a inh	JMJD2A Tudor	VDR inh
FC(F)(F)c1cccc(-n2c(Cn3nnc4ccccc43)n[nH]c2=S)c1	-6.3%	-12.4%	47.2%	nt	-23.6%	-13.1%
O=C(OCCN=C1NS(=O)(=O)c2ccccc21)C1CC(=O)N(c2ccc3ccccc3c2)C1 (stereo not drawn)	-17.2%	2.4%	39.2%	-23.6%[59 µM]	-27.9%	10.1%
Cc1cccc(S(=O)(=O)c2cn(Cc3ccc(F)cc3)c3cc(N4CCOCC4)c(F)cc3c2=O)c1	4.9%	nt	35.3%	-24.9%[59 µM]	-11.2%	13.4%
O=C(c1ccc(Br)cc1)c1cc2ccc(O)cc2oc1=O	-38.7%	10.6µM*	-2.1%	70.8µM*	?	?
Cc1cc(SCC(=O)c2ccccc2)nc(C)n1	9.1%	-11.1%	38.5%	50.1µM*	-6.2%	-0.5%
N#C/C(=C\c1cccc([N+](=O)[O-])c1)C(=O)NCc1cccnc1	-29.0%	-17.8%	39.8%	-2.4%[59 µM]	-10.6%	?
Cc1c(C(c2ccccc2)c2c(C)n(C)n(-c3ccccc3)c2=O)c(=O)n(-c2ccccc2)n1C	-7.7%	5.8%	28.1%	17.2%	-6.6%	-9.0%
COC(=O)c1[nH]c2cccc(OC)c2c1NC(=O)CN1CCN(c2cccc(OC)c2)C(C)C1 (stereo not drawn)	?	2.1%	-6.5%	?	-27.9%	-10.1%
CCc1nn2c(=O)cc(COc3ccc(/C=C4\C(=N)N5N=C(CC(C)C)SC5=NC4=O)cc3)nc2s1	?	?	8.9%	15.0%[59 µM]	44.7µM*	-24.5%
COC(=O)C[C@@H]1CC[C@H](NS(=O)(=O)c2ccccc2F)[C@@H](CO)O1	nt	-4.7%	nt	nt	nt	nt
O=C(N/N=C/c1ccc(OC2CSC2)cc1)c1ccccc1	-7.7%	1.2%	19.1%	5.4%[59 µM]	-2.3%	3.6%
CC(=NNC(=S)Nc1ccccc1)c1ccccn1	nt	-1.6%	nt	nt	nt	nt
COc1ccc(CC(=O)Nc2cc(C)ccc2O)cc1OC	-14.4%	0.7%	38.9%	9.6%	-3.5%	1.4%
COc1ccc(CNc2ncnc3c2c(-c2ccccc2)cn3-c2ccc(C)c(Cl)c2)cc1	-26.9%	nt	13.6%	-4.3%[59 µM]	-9.5%	-4.1%
COc1ccc(C(=O)/C=C(/C)N(C)C)cc1	-1.1%	-6.0%	9.2%	44.7µM*	39.8µM*	13.0%
COc1ccc(Cc2nnc(N)s2)cc1OC	-0.6%	?	-19.6%	7.94µM*	-16.2%	-6.4%
CCOC(=O)N1CCN(C(=O)Nc2ccccc2Cl)CC1	-1.7%	-6.5%	19.3%	3.3%[59 µM]	-16.7%	-4.3%
Cc1cc2c(C)cc(=O)[nH]c2cc1NC(=O)CCl	1.7%	-15.2%	39.9%	?	-7.4%	2.6%
CSCC[C@@H](N)C(=O)O	nt	nt	nt	27.0%[59 µM]	nt	-1.7%
COc1ccc(-c2ccc(C3C4C=CCC(C)C4C(=O)N3Cc3ccccc3)c(F)c2)cc1C (stereo not drawn)	nt	nt	27.3%	nt	-33.1%	-8.6%
CC(C)(C)OC(=O)NCCCCCNC(=O)c1[nH]cnc1C(=O)Nc1ccon1	56.2µM*	3.9%	48.4%	7.7%[0.501 µM]	-9.2%	7.3%
O=c1c2[nH]c3ccccc3c2ncn1CCN1CCNCC1	-19.9%	-4.8%	34.8%	?	-5.0%	2.7%
COc1cccc(C(C(=O)NC(C)(C)C)N(C(=O)CCC(=O)Nc2cc(C)on2)c2ccc3c(c2)OCCO3)c1OC (stereo not drawn)	-1.4%	-11.1%	33.8%	10.5%	-0.4%	-13.9%
O=C(Nc1nnc(S(=O)(=O)N2CCCCCC2)s1)c1ccccc1Cl	?	-10.1%	49.9%	10µM*!	?	3.8%
CCCc1nc2ccc(NC(=O)c3cccs3)cc2c(=O)n1Cc1ccccc1Cl	-5.0%	29.9µM*	?	8.0%[59 µM]	?	?
SMILES	BAZ2B block	PLK1 PBD block	HP1b chromo inh	G9a inh	JMJD2A Tudor	VDR inh
COc1ccc(NC(=O)C(NC(=O)c2ccc(C)cc2)c2ccccc2)cc1 (stereo not drawn)	-2.6%	-4.3%	10.7%	nt	-11.5%	3.0%
N#Cc1cc2c([nH]c1=S)CCCCCC2	-3.8%	26.7µM*	?	?	3.16µM*	-7.2%
CC(C)(NC(=O)c1cc(Cl)c2ccccc2c1O)C(=O)O	-21.2%	-13.2%	30.3%	31.6µM*	-14.8%	-14.8%
COc1ccc(C(=O)/C=C/C(=O)N(CC(=O)NC2CCCCC2)Cc2ccccc2OC)c(O)c1	-28.7%	?	26.2%	17.8µM*	-14.2%[57.1 µM]	?
Cc1ccc2c(CNCc3ccc(C)o3)c(C(=O)O)n(Cc3ccc(F)cc3)c2c1	50.1µM*	nt	-4.7%	?	?	-3.2%
CCCc1ccc(S(=O)(=O)N2CCC(c3nnc(-c4cccc(C)c4)o3)CC2)cc1	-1.9%	nt	27.2%	8.91µM*	-16.2%	?
Cc1cc(NS(=O)(=O)c2ccc3c(c2)CCC(=O)N3)ccc1F	nt	nt	nt	nt	-13.5%	nt
C=Cc1ccc(Cn2c(C(=O)O)c(CNCCc3ccco3)c3ccc(C)cc32)cc1	44.7µM*	nt	-13.5%	?	?	-2.1%
O=C(COC(=O)/C=C/c1ccco1)NCc1ccc2c(c1)OCO2	70.8µM*	-5.0%	-0.3%	56.2µM*	-19.2%	12.2%
COc1cc(CNc2cccc3[nH]c(C(F)(F)F)nc23)cc(OC)c1	?	26.7µM*	28.2%	39.8µM*	50.1µM*	?
CCOc1ccccc1NC(=O)c1cc(-c2ccncc2)nc2c(Cl)cccc12	?	0.9%	6.6%	?	-27.6%	14.3%
CCN(CC)c1nc2ccccc2nc1C(=O)Nc1cc(OC)c(OC)c(OC)c1	?	nt	11.6%	0.0%[59 µM]	?	22.4%
Cc1ccc(-c2cc(C(=O)NCCN3CCOCC3)c3ccccc3n2)o1	-13.8%	-13.1%	40.3%	28.2µM*	-6.8%	8.0%
COc1ccc(-c2ccoc2)cc1C1C2C=CCC(C)C2C(=O)N1Cc1ccccc1 (stereo not drawn)	nt	nt	4.0%	nt	?	?
COc1cc([N+](=O)[O-])ccc1NC(=O)CC1SC(=Nc2ccc(F)cc2)N(CCC2=CCCCC2)C1=O (stereo not drawn)	?	-19.5%	?	50.1µM*	-34.8%[57.1 µM]	-5.7%
CCOc1ccc(N2C(=O)C3Sc4[nH]c(=O)sc4C(/C=C/c4ccccc4)C3C2=O)cc1 (stereo not drawn)	44.7µM*	?	?	11.2µM*	39.8µM*	?
CC(C)CCSc1cc(NCCO)c([N+](=O)[O-])c2nonc12	-33.4%	-25.9%	21.7%	50.1µM*	-30.8%	-9.6%
CNC(=O)CSc1nnc(-c2cccc(S(=O)(=O)N3CCOCC3)c2)n1-c1ccc(F)cc1	-3.6%	2.9%	13.0%	?	-6.1%	4.2%

Compound activity as filed in PubChem BioAssay.
